The panel holds about 83,000 compounds, 20% with a hit somewhere; the sample as a whole holds those more often.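 The endpoint reported here, percent growth, reads 100 for growth as untreated, 0 for no net growth and -100 for all cells dead.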 Unmarked numbers belong to inactive results. Active and inactive are the calls of the source. The calls were made as follows: active = growth percent below 10; inactive = the rest.
Assays:
Test in all cases: NCI-60 one-dose screen, 48 h (100 = growth as untreated, 0 = no growth, -100 = all killed)
Settings in all cases: 10 µM unless noted
HT29 colon = tested on: HT29 colon
SNB-75 CNS = tested on: SNB-75 CNS
SNB-19 CNS = tested on: SNB-19 CNS
U251 CNS = tested on: U251 CNS
SK-MEL-5 melanoma = tested on: SK-MEL-5 melanoma
LOX IMVI melanoma = tested on: LOX IMVI melanoma
SK-MEL-28 melanoma = tested on: SK-MEL-28 melanoma
SK-MEL-2 melanoma = tested on: SK-MEL-2 melanoma
SN12C renal = tested on: SN12C renal
UO-31 renal = tested on: UO-31 renal
TK-10 renal = tested on: TK-10 renal
ACHN renal = tested on: ACHN renal
CAKI-1 renal = tested on: CAKI-1 renal
A498 renal = tested on: A498 renal
CCRF-CEM leukemia = tested on: CCRF-CEM leukemia
PC-3 prostate = tested on: PC-3 prostate
EKVX NSCLC = tested on: EKVX NSCLC
MOLT-4 leukemia = tested on: MOLT-4 leukemia
UACC-62 melanoma = tested on: UACC-62 melanoma
HCT-15 colon = tested on: HCT-15 colon

Row | SMILES | growth (HT29 colon) | growth (SNB-75 CNS) | growth (SNB-19 CNS) | growth (U251 CNS) | growth (SK-MEL-5 melanoma) | growth (LOX IMVI melanoma) | growth (SK-MEL-28 melanoma) | growth (SK-MEL-2 melanoma) [%] | growth (SN12C renal) [%] | growth (UO-31 renal) | growth (TK-10 renal) | growth (ACHN renal) | growth (CAKI-1 renal) | growth (A498 renal) | growth (CCRF-CEM leukemia) | growth (PC-3 prostate) | growth (EKVX NSCLC) [%] | growth (MOLT-4 leukemia) | growth (UACC-62 melanoma) | growth (HCT-15 colon) [%]
1 | Cc1nc2cc(Nc3nc(NCCO)nc(Nc4ccc(F)cc4)n3)ccc2n1Cc1ccccc1 | 71.9% | 102% | 100% | 86.3% | 80.3% | 81.9% | 108% | 122 | 91.1 | 78.8% | 133% | 98.3% | 100% | 66.2% | 1.93% (active) |  |  |  |  | 
2 | Oc1ccc2ccccc2c1C1NN=C(c2ccccc2)S1 (configuration not stated) | 37.8% | 41.8% | 23.6% | 19.4% | 11.6% | 13.8% | 23% |  | 17.2 | -11.5% (active) | 49% | 10.9% | -1.25% (active) | 31.3% |  | 27.7% | 27.4 | 13% |  | 
3 | COc1ccc(C2SC(C)C(=O)N2CCc2cccs2)cc1OC (configuration not stated) | 91.6% | 69.1% | 86.9% | 83.2% | 49.4% | 81.9% | 108% | 93 | 90.1 | 79.2% | 113% | 80.1% | 73.2% | 81.9% | 75.9% | 65.7% | 66.4 | 64.7% | 73.5% | 
4 | C=CC(=O)N1CC2(CC(n3nc(-c4ccc(Oc5ccccc5)cc4)c4c(N)ncnc43)C2)C1 | 31.7% | -13.6% (active) | 36.6% | 21% |  | -17.8% (active) | 29% | 28.6 | 17.1 | 15.2% |  | 5.33% (active) | 8.28% (active) | -71.7% (active) | 54.3% | 51.3% |  | 17% | 7.95% (active) | 
5 | N#CC1=C(N)Oc2cc(N)ccc2C1c1ccc(F)cc1 (configuration not stated) | 46.4% | 67.2% | 81.1% | 83.4% |  | 78.1% | 84.8% | 79.8 | 90.4 | 79.5% | 84.8% | 99.4% | 62.6% | 64.8% | 66.6% | 90.8% | 97.1 | 70.8% | 74.7% | 
6 | COc1cccc(-c2ccc3c(c2)C2CCN(Cc4ccccc4)C3C2)c1 (configuration not stated) | 36.5% | 77% | 90.4% |  | 99.4% | 85.5% | 85.7% | 61.5 | 90.4 | 51.6% | 92.4% | 93.2% | 78.4% | 65% | 63.8% | 66.5% |  | 68.8% | 83.6% | 
7 | Clc1ccc(Nc2nc(Nc3ccccc3)nc(Nc3ccc(-c4cc(-c5ccc(Cl)cc5)on4)cc3)n2)cc1 | -2.96% (active) | 16.6% | 76.7% | 48.5% | 86% | 32.5% | 77.7% |  | 64 | 41.7% | 52.8% | 47.1% | 48.2% | 43.9% | 70.5% | 46.1% | 69.5 | 52.2% | 53.3% | 
8 | O=C(CCc1nnc2sc(-c3ccccc3)nn12)c1nc2ccccc2[nH]1 | 62.1% | 83.9% | 104% | 88.7% | 92.4% | 88.3% | 103% | 104 | 86.6 | 77.5% | 108% | 101% | 103% | 80.4% |  | 85.7% | 99.5 | 78.4% | 102% | 
9 | COc1ccc(S(=O)(=O)ON=C2C=C(C)C(=O)C(C)=C2)cc1 | 93.3% | 69.1% | 113% | 94.4% | 98.2% | 62% | 96.8% | 82.5 | 113 | 80.4% | 109% | 46% | 61.6% | 98.4% | 26.9% | 86% |  | 42% | 91.2% | 
10 | CN1CCN(CCCn2c3c(sc4ncccc43)c(=O)n3nnc(-c4ccccc4)c23)CC1 | -46.2% (active) | 73.8% | 5.98% (active) | -80.8% (active) | -98% (active) | -96% (active) | 111% | 99.3 | 75.2 |  | -73.3% (active) |  | 97.7% | 150% | -20.6% (active) | -3.82% (active) | 97.2 | -35% (active) | 91% | 
11 | Nc1nc(N)c(N=Nc2c(Br)cc(S(N)(=O)=O)cc2Br)c(N)n1 | 115% | 90.6% | 97.5% |  | 98.2% | 110% | 99.5% | 94.9 | 103 | 98% | 122% | 114% | 99% | 96.4% | 88.3% | 95.1% |  | 95.2% | 91.8% | 
12 | CCN1CCN(C(=S)SCC(=O)Nc2nc3ccc(OC)cc3s2)CC1 | 102% | 94% | 93.1% | 102% | 94.6% | 91.3% | 106% |  | 97.6 | 79% | 111% | 110% | 81.8% | 105% |  | 82.9% | 101 | 97.2% |  | 
13 | COc1ccc(/C=C2\Oc3cc(C)c(Cl)cc3C2=O)cc1OC | 109% | 101% | 98.4% | 96.8% | 91.8% | 92.9% | 114% | 109 | 95 |  | 112% | 97.9% | 87.2% |  | 87.4% | 101% | 94 | 91% | 87.3% | 
14 | COC(=O)/C=C1/CCC2C3CCC4=CC(=O)C(Br)CC4(C)C3C(=O)CC12C (configuration not stated) |  | 70.8% | 78.9% |  | 57.4% | 38.2% | 94.5% |  | 82.9 |  |  | 72.5% | 73.9% | 117% | 5.9% (active) | 53.5% | 98 | 52.3% | 73.5% | 66.6
15 | CC(=O)Nc1ccc(Sc2ccc([N+](=O)[O-])o2)cc1 | 26.4% | 58.3% | 118% | 31.9% | 59.5% | 5.12% (active) | -8.34% (active) |  | 54.2 | 24.2% | 64.9% | -28.1% (active) |  | 120% |  | 58.9% | 76.4 | 33.2% |  | 
